Here are results for seven compounds from PubChem BioAssay (Tox21).

Structures are written as SMILES. Where “and” joins values, the source holds several entries; their conditions need not be identical. Identical values can stand only once. Results filed as inconclusive are left out. More than one record can exist for a structure, and the calls need not agree. Calls of active or inactive are those of the source. Unless noted, calls come from the whole dose curve; as a rule, active = well fitted curve in the direction sought with a large enough effect in the repeat runs; inconclusive = weak or mixed curves; inactive = no such curve, though single readings can be large; an effect the other way counts as inactive or inconclusive.

Assay [1] in a line: qHTS assay to identify aromatase inhibitors - cell viability counter screen (AID 743084).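 Note: cells stimulated with testosterone during compound exposure; nearly all actives have a fitted effect of over 55% in size.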 Note: potency is the fitted concentration of half-maximal effect.
In assay [2] the target is Aryl hydrocarbon receptor (Homo sapiens) (UniProt P35869). The experiment in a line: qHTS assay to identify small molecule that activate the aryl hydrocarbon receptor (AhR) signaling pathway (AID 743085).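 For activation: HG2L7.5c1 human HepG2 liver cells with stably integrated DRE-driven firefly reporter; series mostly up to about 70 µM.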 Note: nearly all actives have a fitted effect of over 15% in size. Note: potency is the fitted concentration of half-maximal effect. Summed up: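 Steps: seed HepG2-AhR-luc cells; allow 5 h at 37C; pin-transfer test compound or vehicle; incubate 24 h at 37C; add viability dye (30 min, 37C) and read fluorescence; add luciferase substrate (30 min, RT) and read luminescence.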
For orientation: qHTS replaces the single test concentration by a dilution series.

Assay [3] is described as follows: qHTS assay to identify small molecule that activate the aryl hydrocarbon receptor (AhR) signaling pathway - cell viability counter screen (AID 743086). Note: nearly all actives have a fitted effect of over 45% in size. Note: potency is the fitted concentration of half-maximal effect. The essentials: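 HepG2-AhR-luc (HG2L7.5c1) cells, 4000/well, treated 24 h at 37 C with compound; viability measured as CellTiter-Fluor fluorescence after 30 min in the same wells as the luciferase read.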
Assay [4] can be described thus: qHTS assay to identify small molecule antagonists of the peroxisome proliferator-activated receptor gamma (PPARg) signaling pathway - cell viability counter screen (AID 743194). Note: nearly all actives have a fitted effect of over 55% in size. Note: potency is the fitted concentration of half-maximal effect. Summed up: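 Cytotoxicity counter screen in PPARg-bla HEK293H cells, same wells as reporter assay. Compounds plus 50 nM rosiglitazone (final) for 17 h at 37 C, then viability read by CellTiter-Glo luminescence.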

The nature of assay [5]: qHTS assay for small molecule agonists of the antioxidant response element (ARE) signaling pathway (AID 743202; active = well fitted activation curve with a large enough effect in the signal ratio in the repeat runs, not every such curve was filed as active; the % refers to the signal ratio; note: potency is the fitted concentration of half-maximal effect). The essentials:
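HepG2 ARE-bla cells; 16 h treatment at 37 C; FRET-based beta-lactamase fluorescence read after 2 h substrate incubation at room temperature.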

Assay [6] in a line: qHTS assay for small molecule agonists of the antioxidant response element (ARE) signaling pathway - cell viability counter screen (AID 743203; calls by dose curve; note: nearly all actives have a fitted effect of over 55% in size; note: potency is the fitted concentration of half-maximal effect). The essentials:
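Viability counter screen: CellTiter-Glo luminescence, read after 30 min at room temperature, in ARE-bla HepG2 wells. Compound exposure lasted 16 h at 37C/5% CO2, following a 5 h pre-incubation of the cells after plating.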

A short description of assay [7]: qHTS assay for small molecule activators of the heat shock response signaling pathway - cell viability counter screen (AID 743209). Note: nearly all actives have a fitted effect of over 50% in size. Note: potency is the fitted concentration of half-maximal effect. Summed up:
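Cytotoxicity counter screen run in the same wells as the heat-shock bla reporter assay: HeLa HSE-bla cells, 5 h compound exposure at 37 C, viability read by CellTiter-Glo luminescence.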

Assay [8] is described as follows: qHTS assay for small molecule activators of the heat shock response signaling pathway (AID 743210; active = well fitted activation curve with a large enough effect in the signal ratio in the repeat runs, with a control signal flat, not every such curve was filed as active; the % refers to the signal ratio;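 note: HeLa cells with beta-lactamase reporter driven by heat shock elements; series mostly up to about 63 µM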). Summed up:
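Following overnight attachment, HSE-bla HeLa cells received test compounds for 5 h at 37 C; beta-lactamase activity was then detected via FRET substrate fluorescence.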

A short description of assay [9]: qHTS assay to identify small molecule agonists of the peroxisome proliferator-activated receptor delta (PPARd) signaling pathway - cell viability counter screen (AID 743211). Note: nearly all actives have a fitted effect of over 55% in size. Note: potency is the fitted concentration of half-maximal effect. Summed up:
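Viability of GeneBLAzer PPARd UAS-bla HEK293H cells was assessed after 17 h compound incubation at 37C, using CellTiter-Glo reagent added after the reporter read and luminescence recorded 30 min later.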

In assay [10] the target is Peroxisome proliferator-activated receptor delta (Homo sapiens) (UniProt Q03181). Briefly: qHTS assay to identify small molecule agonists of the peroxisome proliferator-activated receptor delta (PPARd) signaling pathway (AID 743212; calls by dose curve). Summed up:
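Tox21 library screened in GeneBLAzer PPARd UAS-bla HEK293H cells. After compound treatment at 37 C, a FRET-based beta-lactamase substrate was applied for 2 h and fluorescence recorded.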

Assay [11] in a line: qHTS assay to identify small molecule agonists of the farnesoid-X-receptor (FXR) signaling pathway - cell viability counter screen (AID 743218). Note: nearly all actives have a fitted effect of over 45% in size. Note: potency is the fitted concentration of half-maximal effect. Summed up:
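Viability counter screen in the same wells: CellTiter-Glo luminescence, 30 min room-temperature incubation, measured after the beta-lactamase read. Cells were GeneBLAzer FXR-UAS-bla HEK 293T, compound-treated 16 h at 37C.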

Assay [12] has as its target Bile acid receptor (Homo sapiens) (UniProt Q96RI1). The experiment in a line: qHTS assay to identify small molecule agonists of the farnesoid-X-receptor (FXR) signaling pathway (AID 743220; active = well fitted activation curve with a large enough effect in the signal ratio in the repeat runs, not every such curve was filed as active; the % refers to the signal ratio; note: potency is the fitted concentration of half-maximal effect). Summed up:
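FXR-UAS-bla HEK 293T cells carrying a UAS-driven beta-lactamase reporter were plated for 5 h at 37C/5% CO2, then exposed to DMSO-dissolved Tox21 10K compounds for 16 h at 37C. A LiveBLAzer B/G FRET substrate was loaded for 2 h at room temperature before fluorescence reading.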

Assay [13] can be described thus: qHTS assay to identify small molecule antagonists of the peroxisome proliferator-activated receptor delta (PPARd) signaling pathway - cell viability counter screen (AID 743213). Note: nearly all actives have a fitted effect of over 50% in size. Note: potency is the fitted concentration of half-maximal effect. Summed up:
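Agonist-stimulated (L165041, 300 nM final) HEK293H PPARd UAS-bla cells are exposed to compounds for 17 h at 37 C, and ATP-based luminescence (CellTiter-Glo) from the same wells reports cytotoxicity.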

Assay [14] is described as follows: qHTS assay to identify small molecule antagonists of the farnesoid-X-receptor (FXR) signaling pathway - cell viability counter screen (AID 743221; active = well fitted cell-killing curve with a large enough effect in the repeat runs, not every such curve was filed as active; note: nearly all actives have a fitted effect of over 50% in size; note: potency is the fitted concentration of half-maximal effect). The essentials: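 Quantitative HTS of the Tox21 10K library run in parallel with the beta-lactamase reporter read. HEK 293T cells carrying a UAS-driven bla reporter got compound and 50 uM CDCA (final) for 16 h; ATP-based luminescence followed.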

Assay [15] concerns the target Peroxisome proliferator-activated receptor gamma (Homo sapiens) (UniProt P37231). The experiment in a line: qHTS assay to identify small molecule antagonists of the peroxisome proliferator-activated receptor gamma (PPARg) signaling pathway (AID 743191; calls by dose curve; note: series mostly up to about 63 µM; nearly all actives have a fitted effect of over 30% in size). Summed up:
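GeneBLAzer PPARg UAS-bla HEK293H cells, 5 h post-plating, exposed to compounds 17 h at 37C. LiveBLAzer B/G FRET substrate added for 1 h at room temperature; beta-lactamase reporter read by fluorescence intensity.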

Assay [16] deals with Peroxisome proliferator-activated receptor delta (Homo sapiens) (UniProt Q03181). The experiment in a line: qHTS assay to identify small molecule antagonists of the peroxisome proliferator-activated receptor delta (PPARd) signaling pathway (AID 743215; active = well fitted inhibition curve with a large enough effect in the signal ratio in the repeat runs, not every such curve was filed as active; the % refers to the signal ratio; note: series mostly up to about 62 µM). The essentials: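 Agonist L165041 (300 nM final) added with compound to PPARd-bla HEK293H UAS-bla reporter cells; 17 h incubation at 37 C. Read-out: LiveBLAzer FRET substrate, 2 h at room temperature, fluorescence intensity.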

Assay [17] concerns the target Bile acid receptor (Homo sapiens) (UniProt Q96RI1). Briefly: qHTS assay to identify small molecule antagonists of the farnesoid-X-receptor (FXR) signaling pathway (AID 743217; active = well fitted inhibition curve with a large enough effect in the signal ratio in the repeat runs, not every such curve was filed as active; the % refers to the signal ratio). The essentials: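 Antagonist mode: chenodeoxycholic acid at 50 uM final stimulates a UAS-driven beta-lactamase reporter in HEK 293T FXR-bla cells during 16 h, 37C compound exposure. Read-out is FRET substrate fluorescence after 2 h at room temperature.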

In assay [18] the target is Vitamin D3 receptor (Homo sapiens) (UniProt P11473). The experiment in a line: qHTS assay to identify small molecule agonists of the vitamin D receptor (VDR) signaling pathway (AID 743222; calls by dose curve). Summed up: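 Agonist mode, beta-lactamase reporter: fluorescence from LiveBLAzer B/G FRET substrate (2 h, room temperature) read after 16 h compound treatment at 37 C of VDR-bla cells, which were pre-incubated 4 h after seeding.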

The target is the same in assay [19]. Briefly: qHTS assay to identify small molecule antagonists of the vitamin D receptor (VDR) signaling pathway (AID 743223; active = well fitted inhibition curve with a large enough effect in the signal ratio in the repeat runs, not every such curve was filed as active; the % refers to the signal ratio). Summed up:
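Fluorescence from LiveBLAzer B/G FRET substrate, read after 2 h at room temperature, reflects beta-lactamase reporter activity in VDR-bla cells treated 16 h at 37C with compounds and agonist 1alpha,25-dihydroxyvitamin D3 (3 nM final).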

Bile acid receptor (Homo sapiens), sequence (Q96RI1 whole entry, looked up): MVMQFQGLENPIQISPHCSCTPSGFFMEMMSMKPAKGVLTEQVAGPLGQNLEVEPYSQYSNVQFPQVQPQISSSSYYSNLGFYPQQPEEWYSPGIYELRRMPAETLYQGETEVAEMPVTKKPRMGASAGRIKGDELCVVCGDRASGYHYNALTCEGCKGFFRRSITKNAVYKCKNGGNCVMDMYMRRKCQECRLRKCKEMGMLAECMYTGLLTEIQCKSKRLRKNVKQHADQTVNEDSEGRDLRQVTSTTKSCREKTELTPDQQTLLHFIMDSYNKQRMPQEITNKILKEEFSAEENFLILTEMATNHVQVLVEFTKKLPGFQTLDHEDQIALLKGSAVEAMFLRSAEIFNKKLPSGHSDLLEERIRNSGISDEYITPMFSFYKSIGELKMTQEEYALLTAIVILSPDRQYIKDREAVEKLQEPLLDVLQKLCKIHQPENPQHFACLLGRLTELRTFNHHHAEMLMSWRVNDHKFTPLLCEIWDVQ
Aryl hydrocarbon receptor (Homo sapiens), sequence (P35869 whole entry, looked up): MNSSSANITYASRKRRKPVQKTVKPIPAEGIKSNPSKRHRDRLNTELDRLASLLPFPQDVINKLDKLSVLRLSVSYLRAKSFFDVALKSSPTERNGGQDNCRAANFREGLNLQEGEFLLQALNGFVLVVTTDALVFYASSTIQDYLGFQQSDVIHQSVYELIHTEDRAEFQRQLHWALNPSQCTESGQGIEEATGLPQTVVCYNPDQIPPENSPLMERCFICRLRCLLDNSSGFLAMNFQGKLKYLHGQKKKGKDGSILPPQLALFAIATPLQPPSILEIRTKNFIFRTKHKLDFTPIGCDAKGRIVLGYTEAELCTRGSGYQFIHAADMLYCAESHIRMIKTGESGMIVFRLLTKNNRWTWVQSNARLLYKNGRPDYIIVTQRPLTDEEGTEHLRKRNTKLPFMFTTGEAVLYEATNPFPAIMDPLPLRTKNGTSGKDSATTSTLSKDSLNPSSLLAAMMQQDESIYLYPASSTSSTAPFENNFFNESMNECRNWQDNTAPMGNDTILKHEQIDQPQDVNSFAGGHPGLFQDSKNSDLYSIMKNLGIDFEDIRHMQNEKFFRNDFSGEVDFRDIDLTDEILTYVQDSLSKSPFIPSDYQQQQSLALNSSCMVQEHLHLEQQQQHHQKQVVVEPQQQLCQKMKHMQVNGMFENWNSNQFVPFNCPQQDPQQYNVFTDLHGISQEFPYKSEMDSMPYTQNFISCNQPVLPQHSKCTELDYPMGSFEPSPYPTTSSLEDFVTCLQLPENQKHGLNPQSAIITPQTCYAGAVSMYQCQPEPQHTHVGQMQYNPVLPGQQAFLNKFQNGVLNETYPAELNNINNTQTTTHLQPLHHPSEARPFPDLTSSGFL
Peroxisome proliferator-activated receptor delta (Homo sapiens), sequence (Q03181 whole entry, looked up): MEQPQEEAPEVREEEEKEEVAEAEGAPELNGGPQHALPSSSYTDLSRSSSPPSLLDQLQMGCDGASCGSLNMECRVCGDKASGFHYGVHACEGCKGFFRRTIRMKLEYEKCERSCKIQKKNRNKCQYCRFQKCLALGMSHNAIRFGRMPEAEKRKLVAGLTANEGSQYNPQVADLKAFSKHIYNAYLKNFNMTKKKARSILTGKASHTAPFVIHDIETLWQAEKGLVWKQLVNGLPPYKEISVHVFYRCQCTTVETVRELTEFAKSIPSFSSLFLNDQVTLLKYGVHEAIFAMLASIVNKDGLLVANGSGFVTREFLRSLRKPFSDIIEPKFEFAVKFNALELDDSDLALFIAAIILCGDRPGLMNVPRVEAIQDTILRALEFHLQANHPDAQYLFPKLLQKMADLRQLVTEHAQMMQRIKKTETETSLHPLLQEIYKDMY
Vitamin D3 receptor (Homo sapiens), sequence (P11473 whole entry, looked up): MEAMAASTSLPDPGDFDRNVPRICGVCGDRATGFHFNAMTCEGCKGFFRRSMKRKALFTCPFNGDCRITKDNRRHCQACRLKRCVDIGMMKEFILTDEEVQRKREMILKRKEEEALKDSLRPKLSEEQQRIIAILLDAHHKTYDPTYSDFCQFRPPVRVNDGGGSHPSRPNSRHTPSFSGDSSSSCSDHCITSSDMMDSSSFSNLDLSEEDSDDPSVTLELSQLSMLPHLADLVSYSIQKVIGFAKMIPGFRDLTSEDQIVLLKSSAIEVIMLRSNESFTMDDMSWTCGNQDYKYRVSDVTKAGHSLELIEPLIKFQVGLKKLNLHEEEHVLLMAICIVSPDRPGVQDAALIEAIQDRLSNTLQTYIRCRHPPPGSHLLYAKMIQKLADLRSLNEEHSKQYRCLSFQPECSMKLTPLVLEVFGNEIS
Peroxisome proliferator-activated receptor gamma (Homo sapiens), sequence (P37231 whole entry, looked up): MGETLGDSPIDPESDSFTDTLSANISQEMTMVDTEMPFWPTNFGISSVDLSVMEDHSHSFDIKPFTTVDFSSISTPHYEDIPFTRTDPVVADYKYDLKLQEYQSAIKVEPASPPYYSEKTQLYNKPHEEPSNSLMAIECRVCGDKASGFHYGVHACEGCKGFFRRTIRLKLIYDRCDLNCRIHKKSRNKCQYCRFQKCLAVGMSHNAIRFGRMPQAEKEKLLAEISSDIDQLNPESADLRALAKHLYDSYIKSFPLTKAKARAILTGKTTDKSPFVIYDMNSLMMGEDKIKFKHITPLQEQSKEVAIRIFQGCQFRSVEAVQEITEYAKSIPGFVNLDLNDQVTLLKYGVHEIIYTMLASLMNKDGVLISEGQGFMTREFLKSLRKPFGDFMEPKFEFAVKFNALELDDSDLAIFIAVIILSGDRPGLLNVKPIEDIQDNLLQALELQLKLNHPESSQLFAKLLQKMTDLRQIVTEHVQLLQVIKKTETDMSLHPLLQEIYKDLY

In the case of `Cc1ccc(C)cc1`, the Potency entry in assay [1], in assay [2], in [3], in assay [4], in assay [5] and in [6] was “inactive” throughout. Besides, the Potency entry in [7], in assay [8], in assay [9], in assay [10], in assay [11] and in assay [12] was “inactive” each time.

For `Cc1c2ccccc2c(C)c2c1ccc1ccccc12`, in [1], the Potency result is “inactive”. Also, the Potency was 8.55 µM (active) and 21.7 µM (active) in [2]; 60.5 µM (active) and 48.6 µM (active) in assay [3]; 49 µM (active) in [4]; 24.3 µM (active) in assay [6]; 48.5 µM (active) and 38.9 µM (active) in [9]; 21.9 µM (active) in assay [13]. For the same compound, the Potency in assay [11] was 21.9 µM (active); in assay [12] it was 48.5 µM (active); in [14], 43.6 µM (active).

`[Cl][Pt-2]([Cl])([Cl])[Cl]`: the Potency entry in assay [1], in assay [2], in assay [3], in assay [15], in [6] and in assay [8] was “inactive” each time. Further, the Potency entry in assay [9], in [10], in assay [16], in [17], in assay [11] and in assay [12] was “inactive” in each case. The Potency entry in assay [14], in assay [18] and in assay [19] was “inactive” in each case. Moreover, the Potency in [5] is 48.8 µM (active).

For the compound `O=C(O)c1cc(N=Nc2ccc([N+](=O)[O-])cc2)ccc1O`, the Potency in assay [1] is 26.8 µM (active); in assay [2], 3.37 µM (active); in assay [3], 53.5 µM (active); in assay [5], 60 µM (active); in assay [11], 30.3 µM (active). Further, the Potency result in [6], in assay [9], in assay [16] and in assay [14] was “inactive” in each case.

Turning to `CC(C)(C)NSc1nc2ccccc2s1`, the Potency result in [1], in assay [3], in assay [15], in assay [4], in assay [6] and in assay [9] was “inactive” in each case. The Potency result in assay [10], in assay [13], in [16], in [14] and in assay [18] was “inactive” throughout. Further, the Potency in assay [2] and in [5] was 27.8 µM (active) throughout.

In the case of `Nc1nc(N)nc(-c2cc(Cl)ccc2Cl)n1`, the Potency entry in [1], in [2], in assay [3], in [4], in assay [5] and in assay [6] was “inactive” throughout. In addition, the Potency result in [8], in assay [9], in assay [10], in assay [13], in [16] and in assay [11] was “inactive” throughout. Moreover, the Potency entry in assay [12] and in assay [14] was “inactive” each time.

As for `C=C(CC)C(=O)c1ccc(OCC(=O)O)c(Cl)c1Cl`, the Potency entry in assay [1], in assay [2], in [4], in assay [6], in [9] and in [13] was “inactive” throughout. Besides, the Potency entry in [11] and in [14] was “inactive” in each case. Moreover, the Potency entry in assay [3] is “inactive and 68.1 µM (active)”; in [5] it was 0.764 µM (active); in assay [7], 18.8 µM (active).
